73 compounds from ChEMBL document CHEMBL4513216, “Probing the Open Global Health Chemical Diversity Library for Multistage-Active Starting Points for Next-Generation Antimalarials” (ACS Infect Dis, 2020) can be followed below.

Structures are written as SMILES. Among all 69,000 compounds or so, about 8,600 (12%) showed an effect of 50% or more. The sample holds strong results, similar compounds and a random draw of the others, so the mix is not that of the screen.

This experiment concerns Plasmodium berghei. Kind of experiment: Screen against P. berghei liver stage (PbLuc), transformed with Luciferase, at 10uM. In kind it is functional, HepG2. The conditions noted are these: tested at 10 uM.
As for `OC1(CNc2ccccc2)CCNCC1`, the INHIBITION is recorded as 20.9%.
The result for `c1ccc(N2CCC3(CCCN(c4ncccn4)C3)C2)nc1` (stereo not drawn) reads -56.2%; that for `COCC(=O)N1CCC2(CC1)CN(c1ccccn1)CCO2`, 62.5%.
As for `CCc1ccc(C(=O)N2CCN(Cc3ccc(F)cc3)CC2)s1`, the INHIBITION is 68.5%.
The result for `CN1CCC(NC(=O)NCCNc2ccccn2)CC1` reads 16.1%.
For `CC(C)c1nc(CNCC2CCCN2c2cccnn2)cs1` (stereo not drawn) the value was -16.8%; for `Cc1nnc(CN(C)C2CCN(Cc3nnc(C4CCC4)o3)C2)n1C` (stereo not drawn), 40.9%; for `CC(NC(=O)c1ccc(CS(C)(=O)=O)o1)c1ccc(F)c(F)c1` (stereo not drawn), 12.3%.
The result for `O=C(Nc1nccs1)NC1CCN(Cc2ccccc2)CC1` reads 15%; that for `O=C(NCCc1ccccn1)N1CCSC2(CCCCC2)C1`, 3.17%; that for `Cc1cc2ncn(C(=O)N3CCCCC3)c2cc1C`, -16%.
`c1csc(N2CCN(Cc3cc4n(n3)CCNC4)CC2)n1`: the INHIBITION is -90.8%.
For `CCOc1ccc(Br)cc1S(=O)(=O)N(CC)Cc1ccc(N(C)C)cc1` the value was 61.5%; for `COc1ccc(CC(=O)N2CC[C@@H]3NC(=O)CC[C@@H]32)cc1`, -6.46%; for `COc1ccccc1NC(=O)NCc1nnc(SC)n1C`, 8.125%.
Take `Nc1nnnn1NCc1cccc2ccccc12`: the INHIBITION is given as 23.4%.
The result for `CC(C)NC(=O)CNC(C)c1c(F)cccc1Cl` (stereo not drawn) reads 31.2%; that for `O=C(c1ccsc1)N1CCO[C@@H]2CN(Cc3nccs3)C[C@@H]2C1`, 42.1%; that for `Cc1nnc(N2C[C@@H](OCCCn3cccn3)[C@H]3OCCC[C@H]32)s1`, 50.1%.
For `CC(C)CNC(=O)c1ccc2c(c1)nc1n2CCN(Cc2ccco2)C1`, the INHIBITION was 18.4%.
Take `COCC(=O)N[C@H]1C[C@@H](C(=O)NCCc2cccc(Cl)c2)N(C)C1`: the INHIBITION stood at 31.1%.
For `NCCc1n[nH]c(=O)n1-c1cccc2ccccc12` the value was 30%.
The result for `Cc1nn(C)c(C)c1NC(=O)CN1CCCC1c1c(C)nn(C)c1C` (stereo not drawn) reads 28.8%; that for `Cc1cnn(CC2CCCCN2CC(=O)Nc2nc(C)cs2)c1` (stereo not drawn), 33.8%.
For `CCCS(=O)(=O)N1CCC(c2ccc(OC)cc2)CC1` the value was 67.8%.
Regarding `O=C(CN1CCOCC1)N(c1ccccc1)c1ccccc1`, the INHIBITION was 78.8%.
The result for `O=C(c1cccnc1)N1CCC2(CC1)CC(Oc1ccccc1)CO2` (stereo not drawn) reads 34.4%; that for `O=c1cc(CN2CCCC2)nc2n1CCCN(Cc1ccoc1)C2`, -19.5%.
As to `COCCCn1cnnc1CNc1cc(C)nc2ccnn12`, the INHIBITION is 27.9%.
The result for `Cn1cc(CN2CCC3(CCCN(C(=O)c4cscn4)C3)C2)cn1` (stereo not drawn) reads -68.5%; that for `CNC(=O)CC1CCN(C(=O)NCc2cn3c(C)cccc3n2)CC1`, 45.2%; that for `Cc1cccc(-c2noc(CN3CC(n4cc(C)cn4)C3)n2)c1`, 90%.
On to `CCc1ccc(C2CC(=O)Nc3c2c(=O)[nH]n3C(C)C)cc1` (stereo not drawn), for which the INHIBITION turned out to be 79.7%.
The result for `Cc1nc(CN2CCc3ncnc(-c4ccsc4)c3CC2)cs1` reads 60.2%; that for `CCOC(=O)C(C)NC(=O)N1CCN(c2nc3ccccc3n2C)CC1` (stereo not drawn), 45%.
On to `CN1CCC(c2nnc(CN3CCCCC3)n2C)CC1`, for which the INHIBITION is reported as 25.4%.
On to `COc1ccccc1C(=O)NC(CC(=O)O)c1cccs1` (stereo not drawn), for which the INHIBITION came to -9.14%.
For `CC(C1CC1)N(C)C(=O)CCn1cccn1` (stereo not drawn) the value was 49%.
Turning to `Cc1cccnc1NCCNc1cc(C(C)C)nc2ccnn12`, the INHIBITION was found to be 43.9%.
The result for `O=C(O)c1nnn(-c2cccc(C(F)(F)F)c2)c1-c1ccncc1` reads 65.6%; that for `COC(C)(C)CNC(=O)N1CCC(n2ccc(C(F)(F)F)n2)CC1`, 33.7%; that for `CN(C)C(=O)C1CN(Cc2ccsc2)Cc2ccnn2C1` (stereo not drawn), 52.6%.
The result for `Cc1cccc(SC2CCN(C(=O)CCCn3cnnn3)CC2)c1` reads 43.8%.
The result for `COc1ccc(-c2nnsc2C(=O)N2CCC(C(N)=O)CC2)cc1` reads 90.4%; that for `CO[C@@H]1CCN(Cc2c(C)noc2C)[C@@H]2CN(Cc3ccco3)C[C@@H]21`, 35.5%; that for `CN1CCC2(CC1)C(=O)N(CC1CC1)c1ccccc12`, 14.1%.
For `Cc1ccc(CN2CCC3(CCC3NS(=O)(=O)c3ccccc3)CC2)o1` (stereo not drawn), the INHIBITION is given as -12.4%.
For `CCCn1nnnc1COC(=O)C1Cc2cc(Cl)ccc2O1` (stereo not drawn) the value was 43.5%; for `CSCC(=O)NS(=O)(=O)c1ccc2c(c1)OCCO2`, 8.315%.
For `Cc1nc(C)n(CCCNc2ncnc3onc(C)c23)n1` the value was 19.2%; for `CCCN(CCn1c(=O)oc2ccccc21)CC1CC1`, 56.3%.
The result for `O=c1[nH]cc(Nc2ccccc2)c(=O)[nH]1` reads 43.8%; that for `Cc1ccc(C(=O)O)c(N2CC(C)(C)[C@@](C)(O)C2)n1`, 16.2%; that for `OCCCNc1nc(O)c2c(n1)-c1ccccc1CC21CCCCC1`, 77.2%.
For the compound `CC(C)c1noc(CN2CCOCC2C)n1` (stereo not drawn), the INHIBITION turned out to be 17.5%.
Regarding `COCCC(=O)N1CCC2(CCN(Cc3cccc(F)c3)C2)C1` (stereo not drawn), the INHIBITION is recorded as 57.9%.
For `CC(C)(C)NC(=O)CNc1ccc(Br)cn1`, the INHIBITION is 25.4%.
The result for `Cc1nc(COC[C@@]23CCC[C@@H]2CN(CC2CCOCC2)C3)cs1` reads -5.63%; that for `O=C1NCC2(CCCN(Cc3ccccc3OCCO)C2)O1` (stereo not drawn), 44.3%.
The result for `CCc1nc(C2CCCN(C(=O)CC3CCOCC3)C2)no1` (stereo not drawn) reads -2.19%; that for `Cc1cncc(NC(=O)c2ccc(CN3CCCC(C(N)=O)C3)cc2)c1` (stereo not drawn), 23%.
As for `Cc1cc(CNc2ccccc2Cl)no1`, the INHIBITION was -38.9%.
The result for `CC(C)[C@@H]1CN(C(=O)CCn2ccccc2=O)C[C@H]1NS(C)(=O)=O` reads 8.53%.
For `CCOc1ccccc1C(=O)N(C)C(C)c1ccc(S(C)(=O)=O)cc1` (stereo not drawn) the value was -162%.
The result for `Cc1nc(C)n(CC2CCCN2Cc2nc3ccccc3s2)n1` (stereo not drawn) reads 33.8%; that for `Cc1ccc(C(=O)N(Cc2cccc(F)c2)C2CC2)c(=O)[nH]1`, -30.7%; that for `Cc1cc(CN(Cc2cccnc2)CC2CCCO2)on1` (stereo not drawn), 48.2%.
For `NC(=O)N1CC[C@@H]2O[C@H](COCC(=O)N3CCCC3)CC[C@@H]21`, the INHIBITION is reported as -27.9%.
The result for `Cn1ccc2c(C(=O)NCCCS(C)(=O)=O)cccc21` reads 9.16%; that for `N#Cc1c[nH]nc1NCc1ccc2c(c1)OCO2`, -5.51%.
Consider `Cn1ncc(C(=O)N2CCOCC2)c1Cl`, for which the INHIBITION turned out to be 0.57%.
The result for `O=S(=O)(c1ccccc1)N1C[C@@H]2CCCCN(Cc3cccs3)[C@@H]2C1` reads 11.8%.
The result for `O=C(c1ncn2c1CNS(=O)(=O)c1ccccc1-2)N1CCCCC1` reads 7.24%.
